The values below come from ChEMBL document CHEMBL3988442, “University of Dundee, Small-Polar-MMV Screening Library” (2021).

The test system of the test is Leishmania donovani. Put plainly: Leishmania intramacrophage assay. Type of test: functional, organism-based. Further details: scale not given: in the data most compounds retested in dose-response had high values.

Among all 69,000 compounds or so, about 1,000 (1.4%) showed an effect of 50% or more. The sample holds strong results, similar compounds and a random draw of the others, so the mix is not that of the screen.

Regarding `O=C(c1ccc2[nH]c(=O)[nH]c2c1)N1CCC(Nc2cccnn2)CC1`, where the note is “30 µM”, the “Percent Effect” value was -0.4678%.
With `c1cc(NCc2ccsc2)cc(-c2nnc[nH]2)c1`, for the setting “30.3 µM, […]”, the “Percent Effect” value turned out to be 34.15%.
Same read-out and setting: next, `Oc1ccc(Br)c(CNc2cccc(-c3nnc[nH]3)c2)c1`: 51.72%.
On the same count and under the same terms, under `Oc1c(F)cc(CNc2cccc(-c3nnc[nH]3)c2)cc1F` stands 16.51%; under `CN(CCO)C(=O)Nc1ccn(-c2cccc(C(F)(F)F)c2)n1`, 13.55%.
As for `Cc1nc2n(n1)CC(NCc1csc(-c3ccsc3)n1)CC2` (stereo not given), the “Percent Effect” value (30 µM) is on record as 1.329%.
In the case of `O=C(NC[C@H]1OC[C@@H](NC2COC2)[C@@H]1O)c1cccs1`, the “Percent Effect” value (30.3 µM, […]) was found to be 17.79%.
Regarding `Cc1ccc2c(c1)C(=O)NCC1(CCN(C(=O)c3ccnn3C)CC1)O2`, the “Percent Effect” value (30.3 µM, […]) was found to be 23.56%.
Still for that read-out and setting: under `Cc1ccc2c(c1)C(=O)NCC1(CCN(C(=O)c3ccccn3)CC1)O2` stands 39.06%; under `Cc1ccc2c(c1)C(=O)NCC1(CCN(C(=O)c3cc(C)no3)CC1)O2`, 77.82%; under `Cc1cccc(C)c1OC1CN(C(=O)C2CC(=O)N(C(C)(C)C)C2)C1` (stereo not given), 48.27%.
The same measure, in the same setting: next, `CN1C(=O)C(c2ccccc2)CC12CCN(CCN)CC2` (stereo not given): 16.5%.
On the same count and under the same terms, under `CCc1cc(NCCCOC2CCN(C)CC2)ncn1` stands -6.301%; under `CCc1cc(NCCCOC2CCCC2)ncn1`, 51.18%; under `CCc1cc(NCCCN(C)C2CCCC2)ncn1`, 22.72%.
Turning to `Cn1ccc(CN2CCC3(CCCN3CC3CC3)CC2)n1.O=C(O)C(F)(F)F.O=C(O)C(F)(F)F`, the “Percent Effect” value (30.3 µM, […]) was 41.38%.
On the same count and under the same terms, under `O=C(CC1CN(Cc2ccccc2)CCO1)NC1CCSCC1` (stereo not given) stands 18.94%.
`Cc1ccc(CC(=O)N(C)CC2(O)CCN(c3ccccn3)C2)s1` (stereo not given): the “Percent Effect” value (30 µM, 30.03 µM) was determined as 24.75%.
As for `CC(=O)c1cnc(NCCN2CCCC(c3ccccc3)C2)nc1C` (stereo not given), the “Percent Effect” value (30.3 µM, […]) is -39.73%.
Still for that read-out and setting: under `O=C(C1CCCOC1)N1CCN(CC(F)(F)F)c2ccccc21` (stereo not given) stands -20.84%; under `O=C(C1COCCO1)N1CCN(CC(F)(F)F)c2ccccc21` (stereo not given), 56.8%.
Same read-out and setting: next, `O=C(C1CCOC1)N1CCN(CC(F)(F)F)c2ccccc21` (stereo not given): 25.18%; `CC(C)Cc1cc(CN2C[C@H]3CC[C@@H]2CN(Cc2cscn2)C3)n[nH]1`: 2.738%.
On the same count and under the same terms, under `CC(C)(C)c1cc(CN2C[C@@H]3CC[C@H](C2)N(Cc2ccccn2)C3)n[nH]1` stands 9.516%; under `CC(C)(C)c1cc(CN2C[C@H]3CC[C@@H]2CN(Cc2cscn2)C3)n[nH]1`, 99.99%.
Regarding `CCCc1n[nH]c(C2CN(C(=O)c3ccco3)CCO2)n1` (stereo not given), the “Percent Effect” value (30 µM, 30.03 µM) is on record as 22.5%.
For `Cc1nc2c(c(NCCCN3CCOCC3)n1)CCN(C)C2`, the “Percent Effect” value (30.3 µM, […]) came to 22.12%.
Consider `Cc1nc2c(c(NCCN3CCOCC3)n1)CCN(C)C2`, for which the “Percent Effect” value (30.3 µM, […]) was 32.47%.
The same measure, in the same setting: under `CCN(CC)CCCNc1nc(C)nc2c1CCN(C)C2.O=C(O)CC(O)(CC(=O)O)C(=O)O` stands 53.93%; under `Cc1nccc([C@H]2C[C@@H]3CCN(C(=O)c4c(C)noc4C)C[C@H]3O2)n1`, 16.88%; under `Cc1ccccc1OCCSc1nnc(CC2CCS(=O)(=O)C2)n1C` (stereo not given), 22.12%.
In the case of `COCc1cc(N2CCOC(c3ccc(Cl)c(Cl)c3)C2)ncn1` (stereo not given), the “Percent Effect” value (30.3 µM, […]) was found to be 54.26%.
The same measure, in the same setting: under `COCc1cc(N2CCOC(c3ccc(Cl)cc3)C2)ncn1` (stereo not given) stands 15.44%; under `COCc1cc(N2CCOC(c3ccc(F)cc3)C2)ncn1` (stereo not given), -18.01%; under `COc1ccc(-c2nc(CN3CCCC(OC)C3)c(C)o2)c(F)c1` (stereo not given), 76%.
Take `COCc1ncn(Cc2nc(-c3ccc(OC)cc3F)oc2C)n1`: for the setting “30.3 µM, […]”, the “Percent Effect” value was -35.79%.
The same measure, in the same setting: next, `CCCOC1CCCN(Cc2nc(-c3ccc(F)cc3F)oc2C)C1` (stereo not given): -16.44%; `COc1cccc(CN(C(=O)Nc2nncs2)C2CCC(O)CC2)c1` (stereo not given): 1.528%; `O=C1NC2(CCN(C(=O)c3ccnnc3)CC2)CC1c1ccccc1` (stereo not given): 21.04%.
Still for that read-out and setting: under `COC(=O)c1cccc(-c2nc(CC3CCN(C)CC3)no2)c1` stands 10.91%.
Regarding `CCCN1CCC(Cc2noc(-c3cc4cccnc4nc3C)n2)CC1`, the “Percent Effect” value (30.3 µM, […]) is listed as 32.81%.
As to `CN1CCC(Cc2noc(-c3cccc4c3OCC4)n2)CC1`, the “Percent Effect” value (30.3 µM, […]) was 31.67%.
Still for that read-out and setting: next, `CCCN1CCC(Cc2noc(-c3ncccc3C)n2)CC1`: 17.75%; `CC(=O)c1ccccc1-c1nc(CC2CCN(C)CC2)no1`: 87.64%; `CCCN1CCC(Cc2noc(-c3cccnc3OC)n2)CC1`: 57.42%.
The same measure, in the same setting: under `CSCc1noc(CNC(=O)C2CCN(C3CCCCC3)CC2)n1` stands 24%; under `Cc1noc(C)c1CN(C)c1ncnc2ccccc12`, 12.67%.
On to `CC(Cn1cc(Br)cn1)C(=O)Nc1ccc(Cl)cn1` (stereo not given), for which the “Percent Effect” value (30.3 µM, […]) is -88.88%.
Take `CC(C)c1nc(C2CCCN(C(=O)CCn3cncn3)C2)no1` (stereo not given): the “Percent Effect” value (30 µM) was 13.68%.
As for `O=C(Cc1ccc(F)cc1)NCCNc1cc(N2CCCC2)ncn1`, the “Percent Effect” value (30.3 µM, […]) is recorded as -9.653%.
On the same count and under the same terms, next, `CCN1CC(COC(=O)c2cc(Br)ccc2F)CC1=O` (stereo not given): -7.569%; `CCN1CC(COC(=O)c2ccc(N(C)C)cc2F)CC1=O` (stereo not given): 23.8%; `CCN1CC(COC(=O)c2ccc(Br)cc2F)CC1=O` (stereo not given): 87.43%.
On the same count and under the same terms, under `COc1ccccc1CC(=O)N1CCCC1Cn1nc(C)cc1C` (stereo not given) stands 13.95%; under `O=C1O[C@@H]2CN(Cc3cccc(O)c3)C[C@@H]2N1CCCN1CCOCC1`, 8.802%.
`CCOc1ccc(Cl)c(C(=O)NC)n1`: the “Percent Effect” value (30 µM) was 10.53%.
For `O[C@@H]1C[C@@H](c2nc(-c3ccccc3)no2)N(CC2CCCCC2)C1`, for the setting “30.3 µM, […]”, the “Percent Effect” value is 18.41%.
Take `COc1ccnc(CN(C)C(=O)CSc2nnc(N)s2)c1`: the “Percent Effect” value (30.3 µM, […]) is 23.55%.
On the same count and under the same terms, next, `COc1ccc(CN(C)C(=O)CSc2nnc(N)s2)c(OC)c1OC`: 28.05%; `CCn1ccc(CN(C)C(=O)CSc2nnc(N)s2)n1`: 54.38%.
The same measure, in the same setting: under `CC(C(=O)N1CCCCC1)N1CCN(c2ncc(Cl)cn2)CC1` (stereo not given) stands 6.463%; under `Cc1cc(S(=O)(=O)N2CCC(S(C)(=O)=O)C2)ccc1F` (stereo not given), 24.83%; under `CS(=O)(=O)C1CCN(S(=O)(=O)c2ccc(F)c(F)c2)C1` (stereo not given), 54.9%.
Turning to `CS(=O)(=O)C1CCN(S(=O)(=O)c2ccc(F)c(F)c2)CC1`, where the note is “30.3 µM, […]”, the “Percent Effect” value is listed as -2.266%.
The same measure, in the same setting: next, `O=C(NCc1ccccn1)N1CC=C(c2ccccc2)CC1`: 1.233%.
